Test results from PubChem BioAssay (EPA / NIEHS).
Activity calls are given as the source filed them. The calls were made as follows: active = hit-call score of the fitted dose curve at least 0.9, where 1 is the maximum; inactive = score below 0.9.

Target: Estrogen receptor (Homo sapiens) (UniProt P03372)
Sequence (P03372 whole entry, looked up): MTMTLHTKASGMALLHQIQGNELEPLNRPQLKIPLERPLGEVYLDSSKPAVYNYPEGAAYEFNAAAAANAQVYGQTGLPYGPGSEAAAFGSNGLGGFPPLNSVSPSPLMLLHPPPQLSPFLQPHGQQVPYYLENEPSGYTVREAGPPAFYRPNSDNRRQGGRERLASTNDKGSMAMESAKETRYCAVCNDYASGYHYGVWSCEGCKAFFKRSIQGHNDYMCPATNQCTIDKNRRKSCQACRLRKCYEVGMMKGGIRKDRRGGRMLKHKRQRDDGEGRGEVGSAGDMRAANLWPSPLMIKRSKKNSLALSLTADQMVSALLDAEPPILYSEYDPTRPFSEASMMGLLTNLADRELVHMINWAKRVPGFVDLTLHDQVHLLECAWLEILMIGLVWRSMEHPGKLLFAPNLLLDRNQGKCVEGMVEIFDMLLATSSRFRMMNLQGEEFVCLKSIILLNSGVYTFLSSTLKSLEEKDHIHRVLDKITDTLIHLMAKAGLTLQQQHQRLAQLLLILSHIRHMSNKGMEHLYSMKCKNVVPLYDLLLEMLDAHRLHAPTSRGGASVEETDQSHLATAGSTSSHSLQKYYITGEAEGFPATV
Assay: CCTE_Deisenroth_AIME_384WELL_LUC_Shift: CCTE's 384-well Estrogen Receptor Transactivation Assay with AIME metabolic competence data shift (ERTA luciferase; difference in metabolism positive and negative), Deisenroth Lab (AID 2284041);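 also: shift is response with S9 minus without S9 so positive means metabolism raised ER signal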
In short: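 Chemicals (0.002–200 uM, 10 points) pre-incubated 2 h with alginate-encapsulated induced male Sprague Dawley rat liver S9 or S9-free, then medium applied 24 h to VM7Luc4E2 cells; luciferase. Endpoint is per-concentration difference, S9-positive minus negative.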
With `Cc1ccc(N)cc1O` the outcome was “inactive”.
For `C=CC(=C)CCC=C(C)C`, the outcome was “inactive”.
For `O=C(O)c1cccc(Oc2ccccc2)c1`, the outcome was “inactive”.
With `COc1cccc(-c2ccc(/C=C\CN3CCCCCC3)cc2Cl)c1` the outcome was “inactive”.
In the case of `CC(C)CCO`, the outcome is reported as “inactive”.
For `Nc1ccc(Nc2ccccc2)cc1`, the outcome was “inactive”.
In the case of `COc1ccc2sc(C(=O)Nc3nnn[nH]3)c(OC(C)C)c2c1`, the outcome is reported as “inactive”.
For `CCCC(=O)OCC`, the outcome was “inactive”.
In the case of `Cn1c(=O)cc(Oc2ccc(F)cc2F)c2cnc(NCC(C)(C)O)nc21`, the AC50 is reported as 79.3 µM (active).
For `CCCCCCCCO`, the outcome was “inactive”.
For `O=c1[nH]c2ccc(S(=O)CCN3CCC(Cc4ccc(F)cc4)CC3)cc2o1` (stereo unspecified), the outcome was “inactive”.

Tested on: not listed separately
Assay: CCTE_Shafer_MEA_dev_burst_rate: CCTE's Neural Network Formation Assay for Burst Rate, Shafer Lab (AID 2284042)
In short: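 Primary rat cortical neurons on PEI-coated 48-well MEA plates (laminin added with cells at plating) (16 electrodes/well), exposed from plating to day 12, dosing renewed at DIV 5 and 9. Burst rate averaged over active electrodes, recorded DIV 5, 7, 9, 12, summarized as AUC; loss versus DMSO.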
In the case of `Cn1c(=O)c2c(ncn2C)n(C)c1=O`, the outcome is reported as “inactive”.
In the case of `COc1ccc(-n2nc(C(F)F)cc2-c2ccc(S(C)=O)cc2)cc1` (stereo unspecified), the outcome is reported as “inactive”.
With `CCC(C)(C)C(=O)O[C@H]1C[C@@H](C)C=C2C=C[C@H](C)[C@H](CC[C@@H]3C[C@@H](O)CC(=O)O3)[C@H]21` the outcome was “inactive”.
In the case of `CC[C@H](C)C(=O)O[C@H]1C[C@@H](C)C=C2C=C[C@H](C)[C@H](CC[C@@H]3C[C@@H](O)CC(=O)O3)[C@H]21`, the outcome is reported as “inactive”.
With `NC(=O)NO` the outcome was “inactive”.
In the case of `CNCc1ccc(NC(=O)c2c[nH]c3c2C(=O)CCC3)cc1`, the outcome is reported as “inactive”.
With `CC[C@H]1OC(=O)[C@H](C)[C@@H](O[C@H]2C[C@@](C)(OC)[C@@H](O)[C@H](C)O2)[C@H](C)[C@@H](O[C@@H]2O[C@H](C)C[C@H](N(C)C)[C@H]2O)[C@](C)(O)C[C@@H](C)C(=O)[C@H](C)[C@@H](O)[C@]1(C)O` the outcome was “inactive”.
In the case of `O=P(OC(CCl)CCl)(OC(CCl)CCl)OC(CCl)CCl`, the outcome is reported as “inactive”.
For `Nc1nc2ncc(CNc3ccc(C(=O)N[C@@H](CCC(=O)O)C(=O)O)cc3)nc2c(=O)[nH]1`, the outcome was “inactive”.
For `O=C1CCC(N2C(=O)c3ccccc3C2=O)C(=O)N1` (stereo unspecified), the outcome was “inactive”.
